An excerpt weighted towards active compounds, which were near 12% of everything screened.
SARS PLP yeast: inhibitors of SARS-CoV papain-like protease in yeast. AID 485353. S. cerevisiae expressing SARS-CoV PLpro, growth rescue. Potency, µM (highest dose often 32.9 µM), hits mostly activators. 330,000 compounds, 0.19% hits; calls by dose curve; note: nearly all actives have a fitted effect of over 55% in size
Pf growth 96h: inhibits malaria parasite growth, 96 h; 320,000 compounds, 6.9% hits; Potency, µM (doses to about 28.7 µM), most hits filed as inhibitors; P. falciparum luciferase reporter growth, 96 h
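96 h incubation, 37 C, 5% CO2, of luciferase-reporter P. falciparum-infected RBCs (2% hematocrit, 0.05% parasitemia final) with test compounds; endpoint luminescence.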
NS1 inh: inhibitors of influenza NS1 protein function | 270,000 compounds, 0.4% hits | Potency, µM (doses to about 46.1 µM); calls by dose curve; note: actives are rising curves; nearly all actives have a fitted effect of over 50% in size
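S. cerevisiae expressing influenza A NS1, grown in glucose, washed, then diluted 1:100 into pH 6.0 -URA galactose medium with 23 nl compound. Growth recovery read as OD600; NS1-free strain serves as control.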
Pf growth 48h: inhibits P. falciparum growth in the first generation, 48 h | AID 504832 | 310,000 compounds, 5.9% hits | Potency, µM (top dose mostly 28.7 µM), usual class: inhibitors | P. falciparum luciferase growth in erythrocytes, 48 h
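In quantitative HTS format, infected erythrocytes bearing luciferase-reporter parasites were treated for a single generation at 37 C. Luminescence after adding detection reagent served as the growth measure.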
AMA1-RON2 inh: AMA1-RON2 (P. falciparum) interaction inhibition. AlphaScreen AMA1-biotinylated RON2 peptide binding. Potency, µM (highest dose often 58.2 µM), most hits filed as inhibitors. 360,000 compounds, 0.2% hits; note: nearly all actives have a fitted effect of over 45% in size
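AMA1 (3D7) with his tag at 25 nM final met compounds first, then biotinylated RON2 peptide at 25 nM; detection used donor plus acceptor beads, 10 µg/mL apiece, read by AlphaScreen after 30 min at room temperature.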
HCV inh: inhibitors of hepatitis C virus infection | 340,000 compounds, 3.4% hits | Huh7.5.1 HCVcc-Cre infection, luciferase reporter, 44 h | Potency, µM (titrated, usually from 41.8 µM), most hits filed as inhibitors
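After 44 h co-culture of compound, cells and HCVcc-Cre (~0.5 moi), substrate is added for 15 min at room temperature and luciferase measured over 15 sec. Cells were seeded at 1,000/well and pre-cultured 4 h.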
Numbers stand for hits; . = inactive; ? = inconclusive; / = not tested or not shown; [ ] = another dose, or the depositor's remark. Unless noted, calls come from the whole dose curve; as a rule, active = well fitted curve in the direction sought with a large enough effect; inconclusive = small, poorly fitted or top-dose-only effect, or another doubt; inactive = no such curve, though single readings can be large; an effect the other way counts as inactive or inconclusive.

SMILES	SARS PLP yeast	Pf growth 96h	NS1 inh	Pf growth 48h	AMA1-RON2 inh	HCV inh
CCC(=O)N(CCC(Cc1ccccc1)c1ccc2c(c1)OCO2)Cc1ccccc1F (stereo not given)	.	11.7µM	.	?	.	.
Cc1ccc(C(=O)NNc2c3ccccc3nc3ccccc23)cc1	.	.	.	13µM	.	11µM
O=[N+]([O-])c1ccccc1/C=N/Nc1nc(N2CCCC2)nc(N2CCCC2)n1	.	?	/	.	.	.
COc1nc(N/N=C/c2ccc(-c3ccccc3[N+](=O)[O-])o2)nc(N2CCOCC2)n1	.	?	.	.	.	11.2µM
CCOc1ccc(NC(=O)CN(C)C(=O)c2ccccc2SCc2c(C)noc2C)cc1OCC	.	.	/	.	.	.
CN1CCN(C(=O)c2ccc(Cl)cc2)CC1	.	2.6µM	.	.	.	.
COc1cc(-c2nc3ccc(C)cn3c2Nc2ccc3c(c2)OCCO3)ccc1O	.	13µM	.	12µM	?	.
Cc1cc(-n2c(SCc3ccccc3F)nc3n[nH]c(C)c3c2=N)ccc1Cl	.	4.65µM	/	?	.	10µM
CC(=O)N1CCN(c2cc3c(cc2F)c(=O)c(C(=O)O)cn3C2CC2)CC1	.	.[5.75 µM]	/	?	.	.
CC1CN(c2c(F)c(N)c3c(=O)c(C(=O)O)cn(C4CC4)c3c2F)CC(C)N1 (stereo not given)	/	4.8µM	/	7.6µM	/	/
O=C(c1ccc(COc2c(F)c(F)c(F)c(F)c2F)o1)N1CCOCC1	.	13µM	.	.	.	.
O=C(c1ccccc1-n1cccn1)N1CCc2c([nH]c3ccccc23)C1c1ccccn1 (stereo not given)	.	4.7µM	.	?	.	.
CCc1ccc(N(CC(=O)NC(C)C)C(=O)CCC(=O)Nc2ccccn2)cc1	.	?	.	.	.	.
Cc1ccsc1C(=O)OCC(=O)N1CC(C)CC(C)C1 (stereo not given)	.	/	/	/	.	.
COc1cccc(/C=N/Nc2cc(-n3nc(C)cc3-c3ccccc3)ncn2)c1O	?	.	.	5.86µM	.	5.62µM
Cc1ccc(C)c(S(=O)(=O)N2CCN(C(=O)c3cccnc3)CC2)c1	.	.	.	.	.	.
CCN(CC)S(=O)(=O)c1ccc(N2CCOCC2)c(NC(=O)C23CC4CC(CC(Cl)(C4)C2)C3)c1	.	3.7µM	?	8.3µM	.	?
Cc1ccccc1NC(=O)C[n+]1cc(-c2ccccc2)n2c1CCC2	.	5.9µM	.	?	.	.
CN(C)C(=O)c1c(C(F)(F)F)nn(C)c1Cl	.	.	/	.	.	.
O=C(Nc1ccc(Cl)cc1)c1ccc(-n2cncn2)c([N+](=O)[O-])c1	.	?	.	?	.	.
CN(C)CCN(Cc1ccccc1)C(=O)c1[nH]c(C(F)(F)F)nc1-c1ccccc1	/	/	/	/	.	/
Cc1ccc2cc(CCNC(=O)c3ccc(S(=O)(=O)N4CCCCC4)cc3)c(=O)[nH]c2c1	.	?	.	?	.	?
CCOC(=O)C1=C(C)N=C2SCCC(=O)N2C1c1ccc(C(=O)OC)cc1 (stereo not given)	.	/	.	/	.	.
CCOC(=O)C1=C(c2ccccc2)N=c2s/c(=C\c3ccco3)c(=O)n2C1c1cccs1 (stereo not given)	.	.	.	.	?	.
CCN1c2ccccc2-c2nc3ccccc3n2C1c1ccco1 (stereo not given)	.	4.7µM	.	12µM	.	.
SMILES	SARS PLP yeast	Pf growth 96h	NS1 inh	Pf growth 48h	AMA1-RON2 inh	HCV inh
Cc1nc(-c2ccc(S(=O)(=O)NCc3cccnc3)s2)cs1	.	.	.	.	.	?
O=C(CCNC(=O)c1ccc(Br)cc1)Nc1ccc(S(=O)(=O)Nc2ncccn2)cc1	.	.	/	.	.	.
COc1ccccc1OCC(=O)NCCSCc1cccc(Cl)c1	.	11.7µM	.	.	.	.
Cc1nc2ccccc2c(=O)[nH]1	.	/	.	/	.	.
CC(C)(C)OC(=O)N1CCC[C@H]1c1nnc(SCc2ccccc2)o1	.	12µM	.	?	.	.
CCCC[n+]1c2ccccc2cc2ccccc21	.	.	.	?	.	6.31µM
NC(=O)c1ccccc1NC(=O)C1CCCO1 (stereo not given)	.	10µM	.	.	.	.
COc1ccccc1NC(=O)CN1CCN(C(=O)c2ccco2)CC1	.	.	.	2.08µM	.	.
O=S1(=O)C=C(Sc2nnc(-c3ccccc3)o2)c2ccccc21	.	.	.	3.7µM	.	10µM
CCOc1ccc(-c2cccc(NC(=O)c3cccs3)c2)nn1	.	3.7µM	/	5.2µM	.	?
NC(=S)N/N=C/c1ccc2cccc(OCc3ccccc3)c2n1	.	?	.	14.7µM	.	11.2µM
O=C(NCc1ccco1)c1cccc2ccccc12	.	.	.	.	.	.
CCOc1ccc2nc(N3CCCC(C(=O)NCCCN4C(C)CCCC4C)C3)sc2c1 (stereo not given)	.	?	.	.	.	2.51µM
COc1ccc(C2N(c3ccc(Cl)cc3)C(=O)C3CCCN32)cc1 (stereo not given)	.	?	.	/	.	.
COc1ccc(C=NNc2ccc([N+](=O)[O-])cn2)cc1	/	/	/	/	.	.
O=C1C(Cc2ccccc2)S/C(=N/N=C/c2ccco2)N1c1ccccc1 (stereo not given)	.	0.26µM	.	.	.	.
CN(C)S(=O)(=O)c1cccc(N2C(=O)CC3(CCCCC3)CC2=O)c1	.	.	/	.	.	?
Cc1nc(C)c(C(=O)N2CCCC(C(=O)c3cc(F)ccc3F)C2)s1 (stereo not given)	.	5.86µM	.	.	.	.
CN(Cc1cccc2ccccc12)C(=O)c1cc(COc2c(F)cccc2F)on1	.	?	.	.	.	.
CN1CC[C@H](CN2c3ccccc3Sc3ccccc32)C1	/	4.78µM	.	3.79µM	/	/
O=C(Nc1cccc(Cl)c1)C1C2C=CC3(O2)C1C(=O)N(CCN1CCCCC1)C3C(=O)NC1CCCCC1 (stereo not given)	.	5.22µM	.	?	.	.
CCCCc1ccc(-c2c(C#N)c(N)nc3c2CCCC3)s1	.	13µM	.	?	.	.
O=S(=O)(c1ccc2ccccc2c1)n1cccn1	.	.	.	.	.	.
COc1cccc(NC(=O)c2oc3ccccc3c2NC(=O)C(C)(C)C)c1	.	.	.	?	.	8.91µM
Cc1cc(C)c2cc(CN(Cc3ccco3)C(=S)NCC3CCCO3)c(=O)[nH]c2c1 (stereo not given)	.	?	.	2.08µM	.	?
COc1ccccc1NC(=O)c1cccc2c(Br)cccc12	.	.	.	?	.	.
Cc1cc(OCC(O)CN2CCN(CCO)CC2)ccc1C(C)C (stereo not given)	.	9.3µM	.	.	.	.
COc1ccccc1NC(=O)c1ccc(NC(=O)c2ccco2)cc1	.	.	.	?	.	.
O=C1CSC(c2ccc([N+](=O)[O-])cc2)N1Cc1ccccc1 (stereo not given)	.	.	.	.	.	.
O=C(NCc1ccccc1)C(c1ccc(O)cc1)N(C(=O)Cn1nnc(-c2cccs2)n1)c1ccc2c(c1)OCCO2 (stereo not given)	.	.	?	11.7µM	.	?

High-throughput results: PubChem, National Center for Advancing Translational Sciences (NCATS)
